KDM5B inhibitor: inhibitors of human KDM5B histone demethylase; Potency, µM (highest dose often 57.7 µM), most hits filed as inhibitors; Q9UGL1; KDM5B demethylase, FDH-coupled NADH fluorescence (FDH is formaldehyde dehydrogenase); actives 2.6% (n = 220,000); active means well fitted inhibition curve with a large enough effect; further: nearly all actives have a fitted effect of over 70% in size
Target sequence (Q9UGL1 whole entry, looked up): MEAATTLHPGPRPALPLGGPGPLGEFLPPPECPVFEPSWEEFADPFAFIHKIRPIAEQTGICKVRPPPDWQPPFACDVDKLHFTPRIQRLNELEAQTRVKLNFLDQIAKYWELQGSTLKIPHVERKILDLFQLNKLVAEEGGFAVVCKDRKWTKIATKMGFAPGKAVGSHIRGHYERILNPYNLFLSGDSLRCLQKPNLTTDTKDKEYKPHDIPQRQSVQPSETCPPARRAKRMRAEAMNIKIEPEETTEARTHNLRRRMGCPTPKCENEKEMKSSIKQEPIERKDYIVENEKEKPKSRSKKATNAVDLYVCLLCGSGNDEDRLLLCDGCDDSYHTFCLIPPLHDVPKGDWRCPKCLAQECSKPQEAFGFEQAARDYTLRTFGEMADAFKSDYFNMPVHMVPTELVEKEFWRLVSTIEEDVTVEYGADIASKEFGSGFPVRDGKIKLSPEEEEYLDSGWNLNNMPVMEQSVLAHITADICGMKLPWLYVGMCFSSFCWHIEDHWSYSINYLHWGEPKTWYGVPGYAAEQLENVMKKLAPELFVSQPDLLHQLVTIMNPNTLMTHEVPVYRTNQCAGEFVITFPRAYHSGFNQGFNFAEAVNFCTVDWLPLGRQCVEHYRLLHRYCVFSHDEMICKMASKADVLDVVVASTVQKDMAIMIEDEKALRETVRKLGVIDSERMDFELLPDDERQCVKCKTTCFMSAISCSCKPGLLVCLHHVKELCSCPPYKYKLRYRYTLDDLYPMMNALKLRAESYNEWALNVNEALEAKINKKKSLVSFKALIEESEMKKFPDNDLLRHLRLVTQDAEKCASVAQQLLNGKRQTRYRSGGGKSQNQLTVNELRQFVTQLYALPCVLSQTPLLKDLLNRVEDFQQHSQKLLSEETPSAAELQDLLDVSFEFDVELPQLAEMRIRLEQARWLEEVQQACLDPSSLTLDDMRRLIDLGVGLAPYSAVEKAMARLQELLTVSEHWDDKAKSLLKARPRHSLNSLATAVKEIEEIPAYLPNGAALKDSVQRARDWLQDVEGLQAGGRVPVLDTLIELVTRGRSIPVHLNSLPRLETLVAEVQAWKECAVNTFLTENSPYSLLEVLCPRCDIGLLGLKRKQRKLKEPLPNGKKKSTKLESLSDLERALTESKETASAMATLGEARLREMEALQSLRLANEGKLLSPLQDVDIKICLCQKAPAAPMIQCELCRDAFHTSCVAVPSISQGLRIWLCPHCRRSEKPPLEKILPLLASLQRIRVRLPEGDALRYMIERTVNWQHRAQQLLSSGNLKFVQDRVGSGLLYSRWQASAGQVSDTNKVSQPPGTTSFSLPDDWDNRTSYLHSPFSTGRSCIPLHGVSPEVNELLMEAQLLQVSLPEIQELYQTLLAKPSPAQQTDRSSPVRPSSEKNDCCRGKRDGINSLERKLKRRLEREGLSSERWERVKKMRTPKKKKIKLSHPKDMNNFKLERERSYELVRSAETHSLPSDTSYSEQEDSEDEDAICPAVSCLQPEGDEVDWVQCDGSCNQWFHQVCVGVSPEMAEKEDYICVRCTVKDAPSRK
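Inhibition is measured as reduced NADH fluorescence generation from FDH coupling to formaldehyde release. Truncated KDM5BΔAP at 200 nM final acts on H3K4me3 peptide (12.5 µM in substrate mix) in pH 7.5 HEPES buffer with Tween-20, 30 min, room temperature.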
Of the large screens only hits and unclear results are named; the others gave an inactive call; ! = repeats disagree. The full list was thinned out, with hits kept by preference.

Cc1c(C(=O)N2CCOC(CCCC(C)C)C2)cnc2cc(=O)[nH]n12 (centres undefined)	none
CC(NC(=O)c1ccccc1F)c1cc2ccccc2o1 (centres undefined)	none
COc1ccc(NC(=O)N2Cc3[nH]cnc3C[C@H]2c2nc(-c3ccncc3)no2)cc1	none
N#Cc1nc(/C=C/c2ccccc2)oc1N1CCCCC1	none
Cn1ncc2c(C(=O)N3CCN(c4ncccn4)CC3)cc(-c3ccc(Cl)nc3)nc21	none
CC(=O)Nc1ccc(CN2CCOC[C@H]2c2ncc(-c3ccc(Cl)cc3)[nH]2)cc1	none
CN(C)C[C@@H]1CN(Cc2ccccn2)C[C@H]1NC(=O)c1ccc(Cl)cc1	none
COc1cccc2cc(C(=O)NC3CCN(Cc4ccc(Cl)cc4)CC3)c(=O)oc12	none
CC(=O)Nc1ccc(NC(=O)C2=C(c3ccccc3)SCCO2)cc1	none
COCCNC(=O)c1ccc(OC2CCN(Cc3ccc(C)s3)CC2)c(Cl)c1	none
O=C(Nc1cccn2cnnc12)c1ccc(S(=O)(=O)NCCO)cc1	KDM5B inhibitor 28µM
CSc1ccc(-c2noc(-c3nnn4c3COC(c3ccc(F)cc3)C4)n2)cc1 (centres undefined)	none
Cc1c(NC(=O)c2c(Cl)cnn2C)cnn1C	none
CN(Cc1ccccc1)C(=O)c1cc(-c2ccccn2)nc2ccccc12	none
CCCc1noc(-c2cccn3c(CNC(=O)CCc4ccccc4)nnc23)n1	KDM5B inhibitor 18µM
CCc1noc(-c2ccn3c(CNC(=O)CCC4CCCC4)nnc3c2)n1	KDM5B inhibitor 4.5µM
CCOc1ccc(C2CC(=O)N(c3cccc(C(F)(F)F)c3)C3=C2C(=O)OC3)cc1 (centres undefined)	none
CC(=O)Nc1ccc(CNC(=O)c2sccc2C)cc1	none
O=C(CN1C(=O)NC2(CCOc3ccccc32)C1=O)c1c[nH]c2ccccc12 (centres undefined)	none
CCOc1ccc(CN(C)C(=O)Cn2c(=O)c3c(ncn3C)n(C)c2=O)cc1	none
CC(C)c1noc(-c2cccn3c(CNC(=O)CCC4CCCC4)nnc23)n1	KDM5B inhibitor 16µM
Cc1cn2nc(C(=O)Nc3ccc(F)cc3)cc2c(N(C)Cc2ccccc2)n1	KDM5B inhibitor 25.1µM
O=C1N(c2ccccc2)c2ccccc2C12CCN(CC1CC1)C2 (centres undefined)	none
CC(NC(=O)c1ccc(Br)cc1)C1CC2CCC1C2 (centres undefined)	none
CC(C)CCC(C)(N)C(=O)O (centres undefined)	none
N#Cc1cccc(C(=O)NCCCN2CCCC2)c1	none
O=C(NC1CC1)c1ccc2nnc(-c3cccnc3)n2c1	KDM5B inhibitor 112µM
O=C(Nc1ccc(Cl)cc1Cl)c1ccn2cncc2c1	KDM5B inhibitor 35µM
O=C(Nc1ccon1)c1cnc2n[nH]c(-c3ccccc3)c2n1	none
COc1ccc(-c2cc3c(=O)n(CCNC(=O)c4ccsc4)ccn3n2)cc1	KDM5B inhibitor 22µM
CCOC(=O)C1=C(C(Br)Br)NC(=O)NC1c1ccc2c(c1)OCO2 (centres undefined)	none
COCCNC(=O)c1cc(-c2cc(OC)c(OC)c(OC)c2)nc2ccccc12	none
O=C1NC2(CCN(C(=O)OCc3ccccc3)C2)N=C1c1ccccn1 (centres undefined)	KDM5B inhibitor 25.1µM
CCN(CC)S(=O)(=O)c1cc(NC(=O)C2CCCN(C(=O)c3ccc(F)cc3)C2)ccc1C (centres undefined)	none
Oc1ccc(C2(c3ccc(Br)cc3)CCCCC2)cc1	none
CCCN1C(=O)CCc2cc(NS(=O)(=O)c3ccc4c(c3)CCCC4)ccc21	none
COC[C@@H]1CN(c2cnccn2)C[C@H]1C(=O)NCC1CC1	KDM5B inhibitor 18µM
COc1ccc(-c2cc3c(ccn3C)c(C(=O)NCc3cccnc3)n2)cc1	none
Cc1oc(-c2ccccc2)nc1C(=O)Nc1nc(CC(N)=O)cs1	none
Cc1ccccc1S(=O)(=O)N1CCCC(CCC(=O)NCCN(C)C2CCCCC2)C1 (centres undefined)	none
Cn1c(=O)n(C)c2cc(SC3CCCCC3)c(NS(=O)(=O)c3cccc(Cl)c3)cc21	none
COc1ccc(CN2Cc3[nH]nc(-c4ccccc4OC)c3CC2=O)cc1	none
Cn1cc([C@@H](NC(=O)c2ccc3c(c2)CCCC3)C2CC(O)C2)cn1 (some centres undefined)	none
CC(=O)N1CCC2(CC1)CN(Cc1ccncc1)Cc1ccccc1O2	KDM5B inhibitor 56µM
COc1ccccc1CNC(=O)[C@H]1CCC[C@H]1NC(=O)c1ccncc1	none
COc1ccc(Nc2nc(-c3ccc(C)cc3)cs2)cc1	none
CCCCCCn1c(CN2CCN(CC)CC2)nc2c1c(=O)n(C)c(=O)n2C	none
Cc1cccc(C(=O)Nc2c(N3CCCC3)c3ccccc3oc2=O)c1	none
C=CCNC(=O)CC1COc2ccc(C(=O)NCCOC)cc2N1C (centres undefined)	KDM5B inhibitor 28µM
COc1ccc(C)cc1CC(=O)OCc1ccc(C#N)cc1	none
O=c1cc(N2CCOCC2)oc2c(-c3ccc(F)c(Cl)c3)nccc12	KDM5B inhibitor 20µM
CC1CCN(CCCNC(=O)c2ccccc2C(F)(F)F)CC1	none
Cc1cccn2c(CNC(=O)CCc3cc4n(n3)CCCNC4)cnc12	KDM5B inhibitor 25µM
O=C(Nc1ccc(Cl)nc1)c1ccn2cncc2c1	none
CC(=O)N1C[C@@H](CN(C)C)[C@H](NC(=O)c2ccccc2OC(F)(F)F)C1	none
O=c1nc2n(-c3ccc(Cl)c(Cl)c3)c3cc(Cl)ccc3cc-2c(=O)[nH]1	none
CC(=O)c1c(C)nc2ccccc2c1C	none
CN(C)C(=O)CN1CCN(C(C(=O)O)c2cn(CC(=O)O)c3cc(Cl)ccc23)CC1 (centres undefined)	none
Cc1oc(-c2ccccc2)nc1CN1C(=O)CSc2ccc(S(=O)(=O)N3CCCCCC3)cc21	none
Cc1cc(C2=NNC(=NC3CCCCC3)SC2)c(C)n1C1CC1	none
Cc1cc(C)cc(OCc2cc(=O)n3cc(C)sc3n2)c1	none
Cc1ccc(NC(=O)/C(C#N)=C/c2cc(C(C)(C)C)c(O)c(C(C)(C)C)c2)cc1C	none
O[C@@H]1C[C@@H](c2nc(-c3ccccn3)no2)N(Cc2ccccc2)C1	none
COC(=O)c1ccc(OC(=O)c2ccc(COc3ccccc3)o2)cc1	none
CC(=O)N1CCC(N2CCC[C@H]2c2nc(-c3ccc(-c4ccncc4)nc3)no2)CC1	none
O=C(Nc1cccc(Br)c1)C1CCCCC1	none
O=C(Nc1ccc(Cl)cc1C(F)(F)F)c1ccccc1F	none
C#CCN(C)C(=O)C[C@@H]1c2nc(-c3cccnc3)sc2C[C@@H]2[C@](C)(CO)[C@H](O)CC[C@]21C	KDM5B inhibitor 32µM
Cc1cccc(C)c1-c1nc(C(=O)NCc2cccnc2)n2ccccc12	KDM5B inhibitor 25µM
CN(Cc1ccc(F)cc1)c1ccc2ncc(Nc3ccc(CCO)cc3)n2n1	none
COc1cccc(CNC(=O)Cn2cccc2-c2nc(-c3ccc(OC)c(F)c3)no2)c1	none
Cc1ccc(CN2CCCn3nc(C)c(-c4ccccc4-c4ccccc4)c32)o1	KDM5B inhibitor 35µM
Cn1cc(-c2ccccc2Oc2ccccc2)c2nc(CN3CCOCC3)cn2c1=O	none
COc1ccccc1CN1CCc2nc(C(=O)N3CCOCC3)oc2CC1	none
O=C(O)c1cccc2ncccc12	none
Cc1ccc(C)c(-c2nn(CC(=O)N3CCCCC3)c(=O)c3ccccc23)c1	none
c1cncc(COc2cc3c(cn2)NCCN(Cc2ccsc2)C3)c1	KDM5B inhibitor 35µM
C=CCSc1nc2c(c(=O)[nH]c(=O)n2C)n1CC(=C)C	none
CCCCCn1nc(C(=O)Nc2ccc3c(c2)CCC3)c2ccccc2c1=O	none
Cc1cccc(CN2CCCC3(CCN(c4cc(C)nc(N)n4)C3)C2=O)c1 (centres undefined)	none
